Consider 40 molecules from PubChem BioAssay (NCATS).

The structures appear in SMILES notation. Records with an inconclusive call do not appear. Where a call stands in place of a potency, no number is given. Active and inactive are the calls of the source. The call rests on the fitted dose curve; in most records, active means well fitted inhibition curve with a large enough effect; inconclusive means small, poorly fitted or top-dose-only effect, or effect the other way; inactive means flat fitted curve, though single readings scatter.
Potency means the concentration at half of the fitted maximal effect.

Chain of ATPase family AAA domain-containing protein 5 (Homo sapiens) (Q96QE3 whole entry, looked up, the tested form may be a part): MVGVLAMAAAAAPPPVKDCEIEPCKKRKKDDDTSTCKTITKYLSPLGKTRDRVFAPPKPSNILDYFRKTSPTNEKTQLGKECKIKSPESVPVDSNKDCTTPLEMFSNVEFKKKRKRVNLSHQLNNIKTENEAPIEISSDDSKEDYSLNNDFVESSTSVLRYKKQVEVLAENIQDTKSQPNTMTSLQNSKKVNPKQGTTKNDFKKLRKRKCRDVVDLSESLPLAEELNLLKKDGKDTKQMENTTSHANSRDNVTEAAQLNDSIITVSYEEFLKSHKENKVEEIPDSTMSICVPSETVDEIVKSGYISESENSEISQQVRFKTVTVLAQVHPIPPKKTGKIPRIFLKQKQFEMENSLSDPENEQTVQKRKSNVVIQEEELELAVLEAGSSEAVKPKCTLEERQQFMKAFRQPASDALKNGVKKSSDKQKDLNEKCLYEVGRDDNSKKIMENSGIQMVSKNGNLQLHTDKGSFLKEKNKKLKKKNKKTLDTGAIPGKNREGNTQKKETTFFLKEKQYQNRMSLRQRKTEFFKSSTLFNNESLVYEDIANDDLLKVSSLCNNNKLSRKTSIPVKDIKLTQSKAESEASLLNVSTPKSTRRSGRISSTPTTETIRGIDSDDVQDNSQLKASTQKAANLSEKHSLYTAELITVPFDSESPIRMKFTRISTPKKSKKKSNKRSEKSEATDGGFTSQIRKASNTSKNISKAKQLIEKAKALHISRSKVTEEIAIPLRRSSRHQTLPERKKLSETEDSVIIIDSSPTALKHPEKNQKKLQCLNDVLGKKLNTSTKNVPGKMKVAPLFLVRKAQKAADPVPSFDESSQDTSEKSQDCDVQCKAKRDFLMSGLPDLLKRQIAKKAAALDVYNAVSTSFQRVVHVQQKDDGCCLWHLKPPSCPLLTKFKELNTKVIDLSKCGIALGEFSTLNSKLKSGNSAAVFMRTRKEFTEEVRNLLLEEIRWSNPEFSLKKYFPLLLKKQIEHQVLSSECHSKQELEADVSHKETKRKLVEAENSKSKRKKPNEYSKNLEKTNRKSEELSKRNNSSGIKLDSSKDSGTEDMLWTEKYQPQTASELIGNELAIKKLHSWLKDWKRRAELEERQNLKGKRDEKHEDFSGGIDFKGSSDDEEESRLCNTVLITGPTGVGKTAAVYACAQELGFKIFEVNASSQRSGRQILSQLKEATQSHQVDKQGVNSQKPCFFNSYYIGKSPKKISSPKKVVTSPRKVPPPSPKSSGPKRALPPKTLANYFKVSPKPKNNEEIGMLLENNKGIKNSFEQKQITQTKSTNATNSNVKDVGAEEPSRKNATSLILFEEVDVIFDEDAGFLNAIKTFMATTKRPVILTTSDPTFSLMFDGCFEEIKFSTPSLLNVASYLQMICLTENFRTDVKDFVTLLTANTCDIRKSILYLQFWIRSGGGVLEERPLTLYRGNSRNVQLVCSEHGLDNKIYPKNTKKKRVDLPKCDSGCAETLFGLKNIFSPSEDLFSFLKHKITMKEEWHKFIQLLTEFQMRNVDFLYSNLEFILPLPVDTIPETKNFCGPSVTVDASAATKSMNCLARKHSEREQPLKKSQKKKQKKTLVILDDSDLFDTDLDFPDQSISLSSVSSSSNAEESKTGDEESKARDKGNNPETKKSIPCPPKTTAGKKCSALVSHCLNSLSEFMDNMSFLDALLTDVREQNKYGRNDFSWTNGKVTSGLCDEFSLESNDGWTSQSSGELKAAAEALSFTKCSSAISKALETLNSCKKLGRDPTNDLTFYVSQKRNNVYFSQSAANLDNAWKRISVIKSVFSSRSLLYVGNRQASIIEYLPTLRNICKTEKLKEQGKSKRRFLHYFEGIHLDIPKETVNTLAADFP

The test concerns the target ATPase family AAA domain-containing protein 5 (Homo sapiens) (UniProt Q96QE3). The experiment in a line: Validation screen for small molecules that inhibit ELG1-dependent DNA repair in human embryonic kidney (HEK293T) cells expressing luciferase-tagged ELG1 (AID 493107). Further: nearly all actives have a fitted effect of over 70% in size. As to conditions: HEK293T ELG1-luciferase level, luminescence, 5-fluorouridine co-treatment, 16 h; series mostly up to 46.1 µM. The text has this: NIH Molecular Libraries Probe Production Network [MLPCN]
NIH Chemical Genomics Center [NCGC]
Assay Provider: Kyungjae Myung, NHGRI, NIH
Keywords: MLPCN, qHTS, NCGC, genotoxicity, cancer
Cancer cells divide rapidly compared to normal cells in the body. During cell division, cancer cells need to duplicate their genome by DNA replication. The failure of genome duplication leads to cancer cells' death. Therefore, inhibitors of DNA replication could specifically kill cancer cells. Based on this concept, many chemotherapeutic agents were developed and have been used to treat cancer patients. However, there are a limited number of agents available in the clinical setting, and some of those that do exist have low efficacy and severe side effects. Therefore, if we can find the compounds that effectively block DNA replication either by directly damaging DNA or by inhibiting other cellular mechanisms, the options for cancer treatment will be broadened. With this in mind, we developed a quantitative high-throughput ELG1-luciferase reporter gene assay. Small molecules that specifically block ELG1 function in response to DNA damage can be identified by monitoring the suppression of luciferase activity. Since ELG1 defines a pathway for repairing DNA damage, agents blocking ELG1 function can be used to sensitize cancer cells to chemotherapeutic agents whose mechanism of action involves the induction of DNA damage.
For genotoxicity screening, 2,000 cells in 4 uL/well were dispensed into white, solid-bottom 1536-well plates using a solenoid-based dispenser. Following transfer of 1 uL 5-Fluorouridine and 23 nL compound or DMSO vehicle by a pin tool, the plates were incubated 16 hr at 37 °C and 5% CO2. 5 ul ONE-Glo (Promega) was then added to each plate and following a 30 min incubation at room temperature, luciferase activity was quantified on a ViewLux CCD-based plate reader.
On to `N#C/C(=C\c1ccc(O)c(O)c1)C(=O)c1ccc(O)c(O)c1`, for which the Potency result is “inactive”.

Regarding `Clc1ccc(N2CCN(Cc3c[nH]c4ncccc34)CC2)cc1`, the Potency entry is “inactive”.

On to `CCc1c(C(=O)NCCc2ccc(N3CCCCC3)cc2)[nH]c2ccc(Cl)cc12`, for which the Potency entry was “inactive”.

For the molecule `CCCCCCCCCCCCCCCCCCNC(=O)OCC(COP(=O)([O-])OCC[n+]1ccsc1)OC` (stereo not given), the Potency result is “inactive”.

As for `NC(=O)C(=O)O`, the Potency result was “inactive”.

On to `CC(=O)/C=C1\C(=O)N(C)c2ccccc21`, for which the Potency result is “inactive”.

For `NCCNC(=O)c1ncsc1-c1cccc(F)c1`, the Potency result is “inactive”.

Consider `CCCCCC(O)c1cccc(OCc2ccc3ccccc3n2)c1` (stereo not given), for which the Potency entry was “inactive”.

Turning to `Oc1ccccc1O`, the Potency result is “inactive”.

`COc1cc(C(O)CO)ccc1OS(=O)(=O)O` (stereo not given): the Potency result is “inactive”.

In the case of `CN(C)CCCO[C@@H]1[C@H]2OC(C)(C)O[C@H]2O[C@@H]1[C@H](O)CO`, the Potency entry was “inactive”.

Regarding `CNCC[C@H](Oc1ccc(C(F)(F)F)cc1)c1ccccc1`, the Potency result is “inactive”.

Regarding `CC(=O)N[C@H](C(=O)O)C(C)(C)SN=O`, the Potency result is “inactive”.

With `CC(N)C(=O)OC(C)(C)Cc1ccc(Cl)cc1` (stereo not given), the Potency entry was “inactive”.

As to `C[N+](C)(C)CCOP(=O)(O)OP(=O)([O-])OC[C@H]1O[C@@H](n2ccc(N)nc2=O)[C@H](O)[C@@H]1O`, the Potency result is “inactive”.

For the molecule `O=C1/C(=C/c2ccsc2)CC/C1=C\c1cccs1`, the Potency result was “inactive”.

For the molecule `O=C(O)CCCC[C@@H]1CCSS1`, the Potency entry was “inactive”.

As for `O=C(O)c1cc([N+](=O)[O-])ccc1NCCCc1ccccc1`, the Potency result is “inactive”.

For the molecule `Cn1ncc(S(=O)(=O)Cc2ccccc2)c(Br)c1=O`, the Potency entry was “inactive”.

Take `O=C1O/C(=C/Br)CCC1c1cccc2ccccc12` (stereo not given): the Potency is 18.3 µM (active).

Turning to `Cc1ccc(S(=O)(=O)/C=C/C#N)cc1`, the Potency was 20.6 µM (active).

Turning to `C=CC(=O)c1ccc(CCCCCC)cc1`, the Potency result was “inactive”.

Take `O=C(O)c1cc(=O)c2ccccc2[nH]1`: the Potency entry is “inactive”.

With `O=C(O)/C=C/C(O)c1ccc(Cl)cc1` (stereo not given), the Potency result was “inactive”.

With `N=C(N)SCCc1ccc(CCSC(=N)N)cc1`, the Potency entry was “inactive”.

Regarding `COC(=O)c1c(C)[nH]c(C)c1C(=O)c1ccccc1Cc1ccccc1`, the Potency result is “inactive”.

Turning to `CCN(CC)c1ncnc2c1ncn2[C@@H]1O[C@H](COP(=O)(O)OP(=O)(O)C(Br)(Br)P(=O)(O)O)[C@@H](O)[C@H]1O`, the Potency entry was “inactive”.

As to `Nc1ncnc2c1ncn2[C@@H]1O[C@H](COP(=O)(O)CP(=O)(O)OP(=O)(O)O)[C@@H](O)[C@H]1O`, the Potency entry is “inactive”.

Consider `N#C/C(=C\c1ccc(O)c(O)c1)C(=O)NCc1ccccc1`, for which the Potency entry was “inactive”.

Consider `C=C[C@@H]1CN2CC[C@@H]1C[C@H]2[C@H](O)c1ccnc2ccc(OC)cc12`, for which the Potency entry is “inactive”.

Turning to `CCNC(=O)[C@H]1O[C@@H](n2cnc3c(N)nc(NCCc4ccc(CCC(=O)O)cc4)nc32)[C@H](O)[C@@H]1O`, the Potency result was “inactive”.

For `O=c1[nH]c2cc([N+](=O)[O-])c([N+](=O)[O-])cc2[nH]c1=O`, the Potency entry is “inactive”.

For the molecule `CCCN(CC1CC1)c1nc(C)nc(Nc2c(Cl)cc(Cl)cc2Cl)c1Cl`, the Potency result was “inactive”.

Turning to `CC(C)NC[C@H](O)COc1cccc2[nH]ccc12`, the Potency entry was “inactive”.

On to `N#C/C(=C\c1ccc(-c2cc(Cl)ccc2Cl)o1)C(=O)Nc1cccc2ncccc12`, for which the Potency is 16.4 µM (active).

With `Cc1cc(NC2CCCCC2)nc(-n2nc(C)cc2C)n1`, the Potency is 14.6 µM (active).

For `Cn1c(=O)c2[nH]c(-c3ccccc3)nc2n(C)c1=O`, the Potency entry is “inactive”.

As for `COc1cc(SC)ccc1C(=O)N1CCC(Cc2ccccc2)CC1`, the Potency entry was “inactive”.

Turning to `CC1CN(S(=O)(=O)c2cccc3cnccc23)CCN1` (stereo not given), the Potency was 20.6 µM (active).

As for `CC(COc1ccc(/C=C/c2ccccc2)cc1)[N+](C)(C)C` (stereo not given), the Potency result was “inactive”.
